Screening results from PubChem.
NS1 inh: inhibitors of influenza NS1 protein function; AID 2326; Potency, µM (doses to about 46.1 µM); 270,000 compounds, 0.4% hits; calls by dose curve; further: actives are rising curves; nearly all actives have a fitted effect of over 50% in size
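Read-out: OD600 growth recovery of NS1-expressing budding yeast. Cells grown overnight at 30C in -URA glucose medium, washed, resuspended and diluted 1:100 in 2% galactose assay medium, pH 6.0. Same strain lacking NS1 served as positive control.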
Cruzain inh noDet: blocks cruzain activity in detergent-free assay | purified cruzain, Z-FR-AMC fluorescence, no detergent | Potency, µM, most hits filed as inhibitors | 200,000 compounds, 2.3% hits; further: nearly all actives have a fitted effect of over 40% in size
Target sequence (P25779 123-467 limits assumed): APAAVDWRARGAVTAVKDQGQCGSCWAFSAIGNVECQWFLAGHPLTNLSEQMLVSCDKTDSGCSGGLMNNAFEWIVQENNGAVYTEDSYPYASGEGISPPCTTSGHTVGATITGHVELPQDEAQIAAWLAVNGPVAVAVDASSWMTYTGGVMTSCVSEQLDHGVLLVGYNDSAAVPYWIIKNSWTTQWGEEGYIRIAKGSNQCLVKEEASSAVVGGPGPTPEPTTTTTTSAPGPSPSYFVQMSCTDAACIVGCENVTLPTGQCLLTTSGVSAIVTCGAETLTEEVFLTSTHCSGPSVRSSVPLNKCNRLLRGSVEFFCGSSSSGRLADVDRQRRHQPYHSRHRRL
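Detergent-free condition (0.00005% Triton X-100) in acetate buffer pH 5.5 with DTT. 1.5 nM enzyme and compound were pre-mixed 15 min, then 2 uM Z-FR-AMC substrate added; reaction progress from fluorescence change between first and third reads (60 s).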
Cruzain inh Det: cruzain (T. cruzi) inhibition with detergent. 200,000 compounds, 0.43% hits. Potency, µM, most hits filed as inhibitors. purified cruzain, Z-FR-AMC fluorescence, 0.01% Triton. P25779; further: nearly all actives have a fitted effect of over 40% in size
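Enzyme 1.5 nM, Z-FR-AMC 2 uM, NaOAc 100 mM pH 5.5, DTT 5 mM, Triton X-100 0.01%; 15 min RT compound preincubation; kinetic ex360/em450, 60 s delta.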
Hits are given with their value; – = inactive; ? = inconclusive; · = not tested or not shown; ! = not active in a repeat. Many of the other results were omitted from the sample, so hits are more common in it than they were. Unless noted, the call rests on the fitted dose curve; in most records, active means well fitted curve in the direction sought with a large enough effect; inconclusive means small, poorly fitted or top-dose-only effect, or another doubt; inactive means no such curve, though single readings can be large; an effect the other way counts as inactive or inconclusive.

SMILES	NS1 inh	Cruzain inh noDet	Cruzain inh Det
CC(C)(C)c1ccc(Cc2n[nH]c(=S)[nH]c2=O)cc1	–	·	·
CCCn1nc([N+](=O)[O-])c(C(C#N)c2nc3ccccc3o2)c(Cl)c1=O (stereo not given)	–	–	–
Cc1ccc(C)c2sc(NC(=O)c3ccc(N4CCCCC4)c([N+](=O)[O-])c3)nc12	–	7.9µM	–
COc1ccc(NC(=O)C(F)(OC)C(F)(F)F)c(OC)c1 (stereo not given)	–	–	–
COc1cccc(NC(=O)/C(C#N)=C/c2ccc(-c3ccc(C)cc3)o2)c1	·	?	–
NCCn1c(=O)c(CCc2ccccc2)nc2cncnc21	·	–	–
Cc1nnc(N/N=C/c2cccc(OCc3ccc(Cl)c(Cl)c3)c2)n1N	–	?	22.4µM
CSCCC(NC(=O)c1cccc([N+](=O)[O-])c1)c1nc2ccccc2[nH]1 (stereo not given)	–	?	–
Cc1ccc(NC(=O)Nc2nnc(CSCCOc3ccc(Cl)cc3)s2)cc1	–	7.9µM	–
Cc1nnc(NC(=O)CCn2c(=O)oc3ccc(Cl)cc32)s1	–	·	·
CC(C)c1ccc(CNc2nc(-c3ccco3)nn2S(=O)(=O)c2ccc3ccccc3c2)cc1	·	10µM	–
O=C(O)CCC/C=C\C[C@@H]1CO[C@H](C(F)(F)F)O[C@@H]1c1ccccc1O	·	–	–
O=C(Nc1ccc(-c2cc(C(F)(F)F)nn2-c2ccccc2)cc1)c1cccc(F)c1	·	20µM	–
N#Cc1sc2nc(-c3cccs3)cc(-c3ccccc3)c2c1N	–	15.8µM	–
COc1ccc(OC)c(C2=NOC(C(=O)NCc3ccco3)C2)c1 (stereo not given)	–	–	–
COc1ccc(/C=N/OCc2nc3c4c(ncn3n2)Oc2ccc3ccccc3c2C4c2ccccc2)cc1 (stereo not given)	?	1.6µM	–
Cc1cc(C(=O)N[C@@H](c2ccccc2)[C@]2(C)C[C@H]2[C@@H](C)C(=O)Nc2ccc3ccccc3c2)n(C)n1	·	–	–
N#Cc1cccc(-n2c(-c3ccccc3)nnc2-c2ccccc2)c1C#N	–	?	–
O=[N+]([O-])c1cccc(-c2nnc(-c3ccccc3F)o2)c1	–	·	·
O=C1NC(=S)S/C1=C\c1ccc(SCc2ccco2)o1	–	?	15.8µM
O=C(c1cccs1)N1CCCc2cc(NS(=O)(=O)c3ccc(Cl)cc3)ccc21	·	–	–
CC1=C(C(=O)Nc2ccccc2)C(c2ccccc2C)n2ncc(C(=O)Nc3ccccc3)c2N1 (stereo not given)	·	–	–
CCN(CC)CCNc1ncnc2c1sc1nc(N3CCOCC3)c3c(c12)CCCC3	–	·	·
CN(C)c1nc(N)nc(Nc2ccccc2C#N)n1	?	–	–
Cc1ccc2c(CN3CCCCC3)cc(=O)oc2c1	–	·	·
SMILES	NS1 inh	Cruzain inh noDet	Cruzain inh Det
Oc1ccc(C=Nc2ccc3ncccc3c2)c(O)c1	?	16µM	–
Cc1sc2ncnc(N/N=C/c3ccccc3O)c2c1C	–	–	–
COc1ccc(NC(=O)CN2C(=O)COc3ccc(C)cc32)c(OC)c1	–	·	·
CN(C)S(=O)(=O)c1ccc(C(=O)Nc2nc(-c3cccs3)cs2)cc1	–	–	–
Cc1csc(SCCn2c(N3CCOCC3)nc3c2c(=O)[nH]c(=O)n3C)n1	–	–	–
CC(C)(CO)C(O)C(=O)NCCC#N (stereo not given)	–	·	·
CC(C)(C)OC(=O)[C@H](Cc1ccccc1)NC(=O)c1nc[nH]c1C(=O)NC1CCN(C(=O)OC(C)(C)C)CC1	–	·	·
COc1ccc(C(=O)N2CCCC(CO)(Cc3ccccc3C)C2)o1 (stereo not given)	–	·	·
Cc1ccc(SCC(=O)Nc2cccc(C)c2)cc1	–	·	·
CC(NS(=O)(=O)c1ccc(F)cc1)C(=O)Nc1ccc2c(c1)OCCO2 (stereo not given)	–	·	·
COc1ccc2c3c([nH]c2c1)C(C)=NCC3	–	10µM!	–
O=C1/C(=C/c2ccc([N+](=O)[O-])cc2)C=C(c2ccccc2)N1c1ccccc1	–	13µM	–
COc1ccc(C)cc1NC(=O)CN(C)S(=O)(=O)c1cnc[nH]1	–	–	–
Cc1ccc(NC(=O)Cn2c(=O)n(Cc3nc(-c4ccccc4)no3)c(=O)c3cc4c(cc32)OCO4)cc1C	·	10µM	–
CCCCN(CC)CCCNC(=O)CCN1N=C(c2ccc(OC)cc2)CCC1=O	·	–	–
CCn1c(Cc2cccs2)nnc1SCC(=O)NC(C)(C)C	–	·	·
COc1cc(Nc2nc(SCc3ccccc3Cl)nc3ccccc23)cc(OC)c1	·	16µM	–
COc1ccc(Cl)cc1NC(=O)c1cc2c(s1)-c1ccccc1OC2	·	–	–
